PubChem BioAssay AID540255 (Broad Institute, 2011)
Results with a measured potency or affinity are listed apart. Results filed as inconclusive are left out. Active and inactive are the calls of the source. No rule for the calls is given here.

Experiment: inhibitors of control reporter signal in H4 cells – cell-based, plate reader, dry powder samples, counter-screen for prion reporter project, dose response (AID 540255)

| SMILES | outcome |
| --- | --- |
| Cc1cccc(C(=O)O/N=C(\N)c2ccccn2)c1 | inactive |
| COc1ccc(N=CC2=C(O)c3ccccc3C2=O)c(OC)c1 | inactive |
